# Data published in PubChem BioAssay AID588342 (National Center for Advancing Translational Sciences (NCATS), 2011).
# About 25,000 (6.9%) of roughly 360,000 compounds were called active. Another 9% or so got no clear call; they are omitted. This excerpt belongs to a sample that is enriched for actives. A number with no mark means an inactive call. Calls come from the whole dose curve; as a rule, active = well fitted inhibition curve with a large enough effect; inconclusive = small, poorly fitted or top-dose-only effect; inactive = flat fitted curve, though single readings scatter.
# Biological target: Luciferin 4-monooxygenase (Photinus pyralis) (UniProt P08659)
# Sequence (P08659 whole entry, looked up): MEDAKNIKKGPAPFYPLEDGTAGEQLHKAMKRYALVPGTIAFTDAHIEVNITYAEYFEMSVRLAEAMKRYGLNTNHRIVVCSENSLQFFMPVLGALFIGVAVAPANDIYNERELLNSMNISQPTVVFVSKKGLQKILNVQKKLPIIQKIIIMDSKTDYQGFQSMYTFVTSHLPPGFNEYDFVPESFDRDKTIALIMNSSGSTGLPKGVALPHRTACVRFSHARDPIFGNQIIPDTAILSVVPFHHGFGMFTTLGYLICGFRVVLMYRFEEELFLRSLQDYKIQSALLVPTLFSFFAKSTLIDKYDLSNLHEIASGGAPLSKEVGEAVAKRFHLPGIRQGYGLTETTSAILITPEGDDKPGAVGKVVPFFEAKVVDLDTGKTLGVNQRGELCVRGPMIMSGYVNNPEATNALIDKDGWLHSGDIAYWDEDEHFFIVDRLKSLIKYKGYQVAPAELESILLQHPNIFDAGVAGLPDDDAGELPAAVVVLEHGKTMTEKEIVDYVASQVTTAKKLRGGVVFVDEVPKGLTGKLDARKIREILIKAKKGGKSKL
# Experiment: qHTS profiling assay for firefly luciferase inhibitor/activator using purifed enzyme and Km concentrations of substrates (counterscreen for miR-21 project); note: nearly all actives have a fitted effect of over 55% in size;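 for activity change, negative = inhibition: plate controls were vehicle for no effect and reference inhibitor for full effect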
# Settings: purified FLuc, luminescence inhibition; series mostly up to 57.5 µM; activity change, negative = inhibition: at the top concentration
# Description: MLPCN Grant: 1 R21 NS059478-01 (miR-21 grant) Assay Provider: NCGC NCGC Assay Overview: Firefly (Photinus pyralis) luciferase is one of the most commonly used transcriptional reporters for a number of reasons. It is considered one of the more dynamically responsive reporters -that is, responsive to changes in reporter transcription - as it requires no post-translational modifications and is enzymatically active directly after protein synthesis (Wood, 1998). Additionally, the half-life of the luciferase protein is short relative to other reporter-gene products (Wood, 1995). Whereas reporters with long half-lives potentially allow for increased signal due to accumulation of reporter-gene product, once accumulated in the cell, dynamic changes in reporter-gene expression may be difficult to detect(Fan and Wood, 2007; Almond et al., 2004). It has been shown that wild-type P. pyralis luciferase has a half-life of approximately […] hours in mammalian cells (Thompson et al., 1991). Firefly luciferase reporter-gene assays are also generally considered one of the most sensitive assay types (Wood, 1995; Wood, 1998). Although light produced in a bioluminescence reaction is of lower intensity than that produced during fluorescence emission, this is offset by little to no background light inherent to luminescent assays. Thus the luciferase reporter can be expressed at much lower levels than fluorescent proteins while still providing robust signal. # However, it was initially observed, in 1991, by Thompson et al., that compounds that resemble the substrates of firefly luciferase (FLuc) can act as competitive inhibitors of the enzyme, and that these compounds, upon interaction with luciferase in the cell, can actually stabilize the protein and increase its half-life. Accumulated intracellular FLuc protein can be measured as an increase in luminescence signal, upon addition of detection reagents (which contain high concentrations of FLuc substrates) commonly used in high-throughput screening. In cell-based reporter gene assays that use FLuc as the reporter gene to quantitate the potential influence of a given compound against the target biology, this apparent increase in luminescence can mistakenly be interpreted as identification of a compound that is active against the target of interest. This is the case for the miR-21 FLuc reporter gene assay used to identify inhibitors of the miR-21 pathway (PubChem AID 2289) - compounds of interest will inhibit miR-21 biogenesis/expression or activity, and are identified by causing an increase in luminescence, due to increased FLuc translation. However, FLuc inhibitory compounds that stabilize the FLuc protein will give an identical read-out, making it difficult to distinguish compounds that are active against the target from those active against FLuc. Previous profiling work to determine the prevalence of compounds that affect FLuc enzymatic activity (PubChem AID 411) identified that ~3% of the MLSMR library (then at ~72K) inhibited FLuc. […] Since the MLSMR had grown to ~350K compounds, and since it was expected that a significant percentage of compounds found active in the miR-21 FLuc assay would be FLuc inhibitors, the library was screened for activity against FLuc using a biochemical assay of purified FLuc and KM concentrations of FLuc substrates (D-luciferin and ATP).
# NCGC Assay Protocol Summary: Reagents: 50mM Tris acetate, pH 7.5; 10mM Mg acetate; 10uM D-luciferin (Sigma #L9504); 10uM ATP; 0.01% Tween-20; 0.05% BSA; 10nM P. pyralis luciferase (Sigma #L9506) Control compounds used were two known firefly luciferase inhibitors (compounds (2) and (5) in Auld et al., 2010), and DMSO. […]
Structure (SMILES),Potency,"activity change, negative = inhibition"
CC(C)NC(=O)C(=O)N/N=C/c1ccco1,–,5.52%
N#C/C(=C(/O)Cc1cccc2ccccc12)c1nc2ccccc2s1,–,0.936%
COc1cccc(NC(=O)c2ccc3nc(CCc4ccccc4)oc3c2)c1,23.9 µM (active),–
CC1=NN(c2ccc(Cl)c(C(=O)O)c2)C(=O)/C1=C/c1ccc(-c2ccccc2[N+](=O)[O-])o1,4.78 µM (active),–
O=C(NCCc1ccccc1)c1ccc2c(c1)N(Cc1ccc(F)cc1)C(=O)c1ccccc1S2(=O)=O,–,-0.75%
O=C(NCc1ccccc1Cl)C1=Cc2cc(Br)ccc2OC1,–,2.86%
O=c1c2c(nc3cc(-c4cccc(Cl)c4)[nH]n13)CCCC2,0.478 µM (active),–
CSc1ccc(/C=N\NC(=O)CC(=O)NC(C)C)cc1,–,-5.08%
O=C(/C=C/c1ccc(N2CCOCC2)cc1)c1ccccc1,0.953 µM (active),–
CCOc1cc(/C=C(\C#N)C(=O)Nc2ccccc2C)ccc1OCc1cc(=O)n2nc(CC)sc2n1,–,0.577%
O=C(Nc1ccc2c(c1)OCCO2)C1CCCC1,9.53 µM (active),–
COC(=O)c1cc(NC(=O)c2ccco2)ccc1N1CCOCC1,–,-2.45%
COc1cc(-c2cc3n(C)c(C)c(CCC(=O)Nc4ccc(F)cc4)c(=O)n3n2)cc(OC)c1OC,–,3.74%
COc1ccc(-c2cn3nc(N4CCC(C(=O)Nc5cccc(C)c5C)CC4)sc3n2)cc1,–,-1.45%
COCCNC(=O)COc1ccccc1C,–,-1.43%
COc1ccc(C(C)NC(=O)C23CC4CC(CC(C4)C2)C3)cc1 (centres undefined),–,-0.288%
Cc1c(C(N)=O)sc2ncn(CCOc3ccccc3)c(=O)c12,–,-2.28%
O=C(Nc1ccc2c(c1)OCO2)c1ccc(N2C(=O)c3ccccc3C2=O)cc1,–,-1.23%
COc1ccc(C2COC(=O)C2=N)c(NC(=O)c2ccccc2)c1 (centres undefined),–,4.01%
Cc1ccc(-c2cn(S(=O)(=O)c3cccc([N+](=O)[O-])c3)nc2N)cc1,–,0.0034%
CCOc1ccc(Nc2nc(Cl)nc(N3CCN(c4ccc(OC)cc4)CC3)n2)cc1,–,-4.25%
O=C(OCc1ccc(Br)cc1)c1cccc(-c2nnc(-c3ccccc3)o2)c1,–,-4.27%
Cc1ccc(NC(=O)c2oc3ccc(S(=O)(=O)N4CCCCC4)cc3c2C)cc1Cl,–,-0.833%
Cn1c(=O)oc2cc(S(=O)(=O)CCC(=O)NCCc3ccc(Cl)cc3)ccc21,–,-0.179%
CCOC(=O)C1CCN(c2csc3ccc(C)cc3c2=O)CC1,7.57 µM (active),–

Structure (SMILES),Potency,"activity change, negative = inhibition"
Cn1cc(-c2ccccc2)cc(C#N)c1=O,–,2.58%
CCc1cc2c(cc3c(=O)n(CC(=O)NCCc4ccc(OC)c(OC)c4)ncn32)s1,–,-4.14%
C/C(=N\NC(=O)CNC(=O)C(c1ccccc1)c1ccccc1)c1ccc(C)cc1,–,2.35%
O=C(Cn1ccc(=O)[nH]c1=O)Nc1ccc(C(=O)O)c(O)c1,–,-4.38%
O=C(COC(=O)CCCNC(=O)c1ccc(Cl)cc1)Nc1cc(Cl)ccc1Cl,16.9 µM (active),–
FC(F)(F)c1ccnc(Oc2ccc(C3=NCCS3)cc2)c1,3.38 µM (active),–
COc1ccc(-c2nn3c(-c4ccc(OC)cc4)nnc3c3ccccc23)cc1,–,1.34%
COc1ccc(S(=O)(=O)c2c(Nc3ccc(C)cc3)sc(C(=O)c3ccc(C)cc3)c2N)cc1,–,-0.422%
Cc1ccc(Cl)cc1N1CCN(C(=O)CN2C(=O)COc3ccc(S(=O)(=O)N4CCOCC4)cc32)CC1,–,-0.641%
COc1cc2c(=O)c(S(=O)(=O)c3ccc(C(C)C)cc3)cn(Cc3ccccc3C)c2cc1OC,–,-1.62%
O=C1OC2(CCCCC2)CC2=C1C1O[C@](c3ccsc3)(Cc3ccccc31)O2,–,-0.717% [at 11.5 µM]
O=C(Nc1ccccc1F)c1cc(S(=O)(=O)N2CCCCC2)cs1,–,6.84% [at 2.3 µM]
COc1cccc(C(=O)n2ccc(-c3cccs3)n2)c1,3.38 µM (active),–
CCc1cc2c(cc3c(=O)n(CC(=O)N4CCN(c5cc(Cl)ccc5C)CC4)nc(CC)n32)s1,–,-10.4%
Cc1c(NC(=O)Nc2ccccc2Cl)sc(=S)n1C,–,-3.73%
C=CCn1c(SCC(=O)NC(=O)Cc2ccccc2)nc2ccccc2c1=O,–,2.08%
CCCc1cc(C(=O)Nc2ccc(Cl)cn2)cs1,0.478 µM (active),–
CCC(=O)Nc1ccc(C)cc1-c1nc2ccccc2n(Cc2ccccc2)c1=O,–,-1.05%
COc1cc(Cl)ccc1Nc1ncc(C(=O)N2CCN(c3ccccc3OC)CC2)c2ccccc12,–,-0.617%
Cc1ccc(COc2ccc(/C=N/NC(=O)CN3CCCCC3)cc2)cc1,–,-13.2%
COc1cc(C(=O)N2CCC(c3ccncc3)CC2)cc(OC)c1OC,–,-0.564%
CCOC(=O)c1ccc(N2C(=O)c3n[nH]c(C)c3C2c2ccc(O)c(OC)c2)cc1 (centres undefined),–,6.1%
CCC1CCC2(CC1)NC(=O)N(CC(=O)Nc1ccc(OC)cc1)C2=O (centres undefined),–,0.329%
CCn1nnnc1SCC(=O)c1ccc(C)cc1C,6.75 µM (active),–
